# The supplement of paper PMC8253809
# Test system: SUDIPGVI (diffuse intrinsic pontine glioma line)
# Assay: growth inhibition (% activity, log2 RLU normalised to DMSO / staurosporine); higher = more growth inhibition
# Settings: 33 µM
# Method in brief: (§1)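 Approved drugs were tested in triplicate at a single final concentration of about 33 μM for 7 days at 37 °C, 5% CO2, on pHGG cell lines and H9-derived neural stem cells. Readout was CellTiter-Glo luminescence, log2-transformed and scaled per plate to % activity between solvent and positive control wells. The median over replicates gives the growth-inhibition value.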
row,SMILES,growth inhibition [%]
1,NC(=O)c1ncn([C@@H]2O[C@H](CO)[C@@H](O)[C@H]2O)c1O,-1.05
2,COc1cc2c(cc1O)CC[C@@H]1[C@@H]2CC[C@]2(C)[C@@H](O)CC[C@@H]12,-1.23
3,COc1ccccc1OCC(O)CO (centres undefined),-1.52
4,CC(=O)O[C@H]1C(=O)[C@@]2(C)[C@H]([C@H](OC(=O)c3ccccc3)[C@]3(O)C[C@H](OC(=O)[C@H](O)[C@@H](NC(=O)c4ccccc4)c4ccccc4)C(C)=C1C3(C)C)[C@]1(OC(C)=O)CO[C@@H]1C[C@@H]2O,6.74
5,CC1CNc2c(cccc2S(=O)(=O)N[C@@H](CCCNC(=N)N)C(=O)N2CC[C@@H](C)C[C@@H]2C(=O)O)C1 (some centres undefined),0.243
6,N[C@@H]1CN(c2c(F)cc3c(=O)c(C(=O)O)cn([C@@H]4C[C@@H]4F)c3c2Cl)CC12CC2,3.9
7,C=Cc1c(C)c2cc3nc(cc4[nH]c(cc5nc(cc1[nH]2)C(C)=C5CCC(=O)O)c(CCC(=O)OC)c4C)C1(C)C3=CC=C(C(=O)OC)C1C(=O)OC (centres undefined),-1.11
8,CN1CCN(CCCN2c3ccccc3Sc3ccc(C(F)(F)F)cc32)CC1,-3.52
9,CC(c1cc2ccccc2s1)N(O)C(N)=O (centres undefined),-1.81
10,CN1CCN(c2cc3c(cc2F)c(=O)c(C(=O)O)cn3-c2ccc(F)cc2)CC1,1.63
11,CC1(C)S[C@@H]2[C@H](NC(=O)[C@H](NC(=O)N3CCNC3=O)c3ccccc3)C(=O)N2[C@H]1C(=O)O,-1.06
12,Cc1cccn2c(=O)c(-c3nnn[nH]3)cnc12,0.709
13,CC(C)(C(=O)O)c1ccc(C(O)CCCN2CCC(C(O)(c3ccccc3)c3ccccc3)CC2)cc1 (centres undefined),1.9
14,CCOC(=O)CC(=O)N1CCSC1COc1ccccc1OC (centres undefined),2.42
15,Cc1cnc(NC(=O)C2=C(O)c3ccccc3S(=O)(=O)N2C)s1,1.38
16,CC(C)(S)[C@@H](N)C(=O)O,0.273
17,CCCCNC(=O)NS(=O)(=O)c1ccc(C)cc1,2.09
18,CCN1CCN(C(=O)NC(C(=O)NC2C(=O)N3C(C(=O)O)=C(CSc4nnnn4C)CSC23)c2ccc(O)cc2)C(=O)C1=O (centres undefined),-2.25

# Test system: SUDIPGXIII (diffuse intrinsic pontine glioma line)
# Assay: as above
# Settings: 33 µM
# Method in brief: as §1
row,SMILES,growth inhibition [%]
1,Oc1ccc(/C=C/c2cc(O)cc(O)c2)cc1,-0.764
2,CN1C2CCCC1CC(NC(=O)c1nn(C)c3ccccc13)C2 (centres undefined),0.965
3,CC(C)(C)c1nc(-c2cccc(NS(=O)(=O)c3c(F)cccc3F)c2F)c(-c2ccnc(N)n2)s1,-0.13
4,CC(C)OC(=O)C(C)(C)Oc1ccc(C(=O)c2ccc(Cl)cc2)cc1,0.0771
5,CC1CCc2cc(F)cc3c(=O)c(C(=O)O)cn1c23 (centres undefined),-18.7
6,CC(=O)NC[C@H]1CN(c2ccc(N3CCOCC3)c(F)c2)C(=O)O1,1.55
7,O=C(O)c1ccccc1,1.73
8,Cc1ccnc2c1NC(=O)c1cccnc1N2C1CC1,0.637
9,Nc1nc2ccc(OC(F)(F)F)cc2s1,1.66
10,CCOC(=O)c1ncn2c1CN(C)C(=O)c1cc(F)ccc1-2,2.26
11,Nc1nccs1,0.0518
12,Cn1ccnc1S,-8.17
13,N#C[C@@H]1C[C@@H]2C[C@@H]2N1C(=O)[C@@H](N)C12CC3CC(CC(O)(C3)C1)C2,7.88
14,CC(C)CC(N)=O,-12.8
15,COc1ccccc1OCC(O)COC(N)=O (centres undefined),-0.184
16,CCCc1cc(=O)[nH]c(=S)[nH]1,1.61
17,CC1(C)O[C@@H]2C[C@H]3[C@@H]4CCC5=CC(=O)C=C[C@]5(C)[C@@]4(F)[C@@H](O)C[C@]3(C)[C@]2(C(=O)CO)O1,0.942
18,CN(C)CCOC(c1ccccc1)c1ccccc1,-1.22
19,CCOC(=O)c1c(CSc2ccccc2)n(C)c2cc(Br)c(O)c(CN(C)C)c12,3.61
20,CS(=O)(=O)c1ccc(C2=C(c3ccccc3)C(=O)OC2)cc1,0.203
21,Fc1ccc([C@@H]2CCNC[C@H]2COc2ccc3c(c2)OCO3)cc1,1.2
22,NC(=O)c1ncn([C@@H]2O[C@H](CO)[C@@H](O)[C@H]2O)c1O,-0.893
23,COc1cc2c(cc1O)CC[C@@H]1[C@@H]2CC[C@]2(C)[C@@H](O)CC[C@@H]12,1.78
24,COc1ccccc1OCC(O)CO (centres undefined),1.23
25,CC(=O)O[C@H]1C(=O)[C@@]2(C)[C@H]([C@H](OC(=O)c3ccccc3)[C@]3(O)C[C@H](OC(=O)[C@H](O)[C@@H](NC(=O)c4ccccc4)c4ccccc4)C(C)=C1C3(C)C)[C@]1(OC(C)=O)CO[C@@H]1C[C@@H]2O,6
26,CC1CNc2c(cccc2S(=O)(=O)N[C@@H](CCCNC(=N)N)C(=O)N2CC[C@@H](C)C[C@@H]2C(=O)O)C1 (some centres undefined),-1.66
